This excerpt belongs to a sample that is enriched for hits.
TbPYK inhibitor: blocks Trypanosoma brucei pyruvate kinase; Potency, µM (highest dose often 76.8 µM), inactives show top-dose activity, negative = inhibition, hits mostly inhibitors; Q57TT1; TbPYK enzyme, Kinase-Glo Plus ATP luminescence, 45 min; 410,000 compounds, 0.12% hits; AID 624173; also: potency is read from the fitted curve at half-maximal effect; % is scaled to controls: 0 for no effect and ±100 for the full control effect; nearly all actives have a fitted effect of over 50% in size
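Quantitative HTS: titrated library compounds versus trypanosomal pyruvate kinase in TEA buffer (pH 7.2) containing KCl, MgCl2, BSA and Tween-20. Reactions were initiated with ADP, 130 uM final. Kinase-Glo Plus luminescence was read after 45 min at RT.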
LmPK inhibitor: blocks Leishmania mexicana pyruvate kinase activity. Potency, µM (highest dose often 57.5 µM), for inactives: at the top dose activity change, negative = inhibition, hits mostly inhibitors. AID 1721. 290,000 compounds, 0.37% hits. Q27686. purified LmPK, Kinase-Glo ATP luminescence, 1 h; also: potency is read from the fitted curve at half-maximal effect; % is scaled to controls: 0 for no effect and ±100 for the full control effect
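ATP generated from ADP (0.1 mM) and PEP (0.5 mM) by 0.1 nM LmPK over 1 h at room temperature (pH 7.2 imidazole buffer) was detected by coupled luciferase luminescence. Values were normalized to uninhibited and no-enzyme wells.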
Cycloheximide cs: counter-screen for Shiga toxin inhibitors: cycloheximide protein synthesis inhibition; cell reporter, cycloheximide protein synthesis inhibition counterscreen; 300,000 compounds, 12% hits; max response, %; in the data active = max response mostly above about 13%, no sharp cut-off; inactive = mostly below about 14%; also: read at 38.3 µM for the half of the compounds with a filed dose; 0% is about no effect
FBPA Giardia inh: Giardia lamblia aldolase inhibition; A8B2U2; purified Giardia FBPA; Potency, µM (highest dose often 59.6 µM), for the others: top-dose activity, negative = inhibition, hits mostly inhibitors; 290,000 compounds, 0.71% hits; also: potency is read from the fitted curve at half-maximal effect; % is scaled to controls: 0 for no effect and ±100 for the full control effect; nearly all actives have a fitted effect of over 55% in size
Target sequence (A8B2U2 whole entry, looked up): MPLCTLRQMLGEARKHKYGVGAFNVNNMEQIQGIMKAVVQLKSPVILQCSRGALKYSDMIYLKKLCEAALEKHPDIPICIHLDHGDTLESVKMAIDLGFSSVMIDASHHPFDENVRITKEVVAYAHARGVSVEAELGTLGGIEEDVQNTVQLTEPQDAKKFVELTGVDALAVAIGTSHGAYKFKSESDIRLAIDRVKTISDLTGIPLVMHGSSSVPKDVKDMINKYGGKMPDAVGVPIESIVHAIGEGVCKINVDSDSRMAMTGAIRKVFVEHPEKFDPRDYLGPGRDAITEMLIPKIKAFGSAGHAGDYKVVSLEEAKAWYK
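40 nM FBPA preincubated 10 min at RT with compound (up to 57.5 uM final), then substrate plus GAPDH/TPI/NAD/arsenate coupling and diaphorase/resazurin added. Fluorescence read after 20 min at RT, 525/598 nm.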
Shiga inhibitor: inhibitors of Shiga toxin in Vero cells | Vero cells, Shiga toxin protein synthesis inhibition reporter | inhibition, % at 38.7 µM | 290,000 compounds, 9.2% hits | AID 2315; in the data active = inhibition mostly above about 28%, no sharp cut-off; inactive = mostly below about 43%; also: 0% is about no effect
Sm TGR block: blocks Schistosoma mansoni thioredoxin glutathione reductase. Potency, µM (titrated, usually from 114 µM), for inactives: at the top dose activity change, negative = inhibition, actives largely listed as inhibitors. purified TGR, DTNB reduction, TNB absorbance 405 nm. AID 485364. 360,000 compounds, 3% hits. Q962Y6; also: potency is read from the fitted curve at half-maximal effect; % is scaled to controls: 0 for no effect and ±100 for the full control effect; nearly all actives have a fitted effect of over 60% in size
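First, TGR (20 nM dispensed) and NADPH were mixed with compound. Second, a 15 min room-temperature incubation followed. Third, further NADPH and then DTNB were added to start the reaction. Finally, TNB absorbance was monitored kinetically.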
Starred values were filed as active, the others as inactive; u = inconclusive; x = no result given; [ ] = remark or other dose. Unless noted, calls follow the shape of the dose curve; as a rule, active = well fitted curve in the direction sought with a large enough effect; inconclusive = small, poorly fitted or top-dose-only effect, or another doubt; inactive = no such curve, though single readings can be large; an effect the other way counts as inactive or inconclusive.

SMILES | TbPYK inhibitor | LmPK inhibitor | Cycloheximide cs | FBPA Giardia inh | Shiga inhibitor | Sm TGR block
COC(=O)CN1C(=O)CSc2ccc(S(=O)(=O)Nc3ccccc3)cc21 | -1% | x | x | x | x | 1%
Fc1cccc(-c2cc3nc4c(c(NCc5ccco5)n3n2)CCCC4)c1 | -11% | -7% | 39* | -10% | 87* | 14%
COc1ccccc1C(=O)ON=C1c2ccccc2-c2ccccc21 | -16% | 1% | 19* | -7% | 29 | -8%
CCC(=O)Nc1ccc(NC(=O)c2ccccc2)nc1 | -11% | u | 25* | 0% | 70* | 5%
CC(=O)N1CCN(S(=O)(=O)c2cccc(C(=O)Nc3ccc(C)cn3)c2)CC1 | -5% | 3% | 45* | 0% | 77* | -15%
CC(C)COC(=O)c1ccc2c(c1O)C(=O)c1ccccc1C2=O | -5% | -23% | 34* | u | 66* | -5%
COc1ccc(C(=O)c2cc3ccc(O)cc3oc2=O)cc1 | -34% | -20% | 6 | 20% | 11 | 5%
COc1ccc(OC)c(NC(=O)c2cccc(N3C(=O)C4C5C=CC(C6CC56)C4C3=O)c2)c1 (configuration not stated) | 2% | 3% | 16 | x | -1 | 3%
CN(C)c1ccc(/C=N/n2c(-c3cccnc3)n[nH]c2=S)cc1 | 2.8µM* | 0% | -3 | 6% | -14 | x
Cc1cccc(S(=O)(=O)c2cn(C)c3cc(N4CCC(C)CC4)c(F)cc3c2=O)c1 | 0% | x | x | x | x | -2%
CCN(CC)CCOc1c(Br)ccc2c1sc1nc3n(c(=O)c12)CCC3 | 0% | -6% | -4 | 5% | 1 | 3%
COc1ccc(S(=O)(=O)CCC(=O)NCCc2ccc(C)cc2)cc1 | -5% | -4% | -3 | 2% | -6 | 32µM*
CCCCc1cc(-c2n[nH]c(=S)o2)c2ccccc2n1 | -32% | 0% | -5 | -4% | -7 | 45µM*
CC(C)(C)CC(=O)NCCc1csc(-c2ccccc2)n1 | 7% | 0% | 22* | -2% | 34* | -1%
O=C(CCc1ccccc1)NNC(=O)C12CC3CC(CC(C3)C1)C2 | -4% | 1% | 21* | 3% | 45 | 8%
O=S(=O)(/N=C(\Sc1ccc(Cl)cc1)c1ccccc1)c1ccccc1 | -1% | -2% | -6 | -1% | -14 | 25µM*
CCOc1ccc(CN(C)CC(=O)NCc2ccc(F)cc2)cc1 | -2% | 5% | 4 | 6% | -11 | -15%
Cc1cccc(OCCn2c(=O)n(C)c3ccccc32)c1 | -10% | 7% | 67* | -1% | 115* | -2%
O=C(NCCc1ccccc1)c1ccc(Br)o1 | -4% | 5% | 46* | 8% | 83* | u
CN1C2CCC1CC(OC(=O)c1ccc(Cl)cc1)C2 (configuration not stated) | -8% | 2% | -2 | -3% | -23 | 6%
CCOc1ccc(CNC(=O)c2cnc3sc(N4CCOCC4)nn3c2=O)cc1OC | 4% | x | x | x | x | -2%
CC1CCN(c2nc3ccc(C(=O)N4CCN(Cc5ccccc5)CC4)cc3s2)CC1 | -4% | 14% | 52* | 1% | 85* | 10%
O=C1c2ccccc2NC(c2ccccc2)N1/N=C/c1ccccc1 (configuration not stated) | -3% | 2% | 10 | x | 37 | 8%
COc1ccc(COc2cc(-c3cccc(OC)c3)nc3ccc(NC(C)=O)cc23)cc1 | 4% | 5% | -4 | -4% | 36 | -5%
CCNS(=O)(=O)c1ccc(NC(=S)NCC2CCCO2)cc1 (configuration not stated) | -3% | -1% | 4 | 2% | -10 | -31%
SMILES | TbPYK inhibitor | LmPK inhibitor | Cycloheximide cs | FBPA Giardia inh | Shiga inhibitor | Sm TGR block
O=C(CN1CCN(Cc2ccc(F)cc2Cl)S1(=O)=O)Nc1ccc(F)cc1 | 6%[15.4 µM] | x | x | x | x | 6%
O=C1NC(=O)C(=Cc2coc3ccccc3c2=O)C(=O)N1 | u | -10%[11.5 µM] | -6 | -9% | 8 | 16µM*
CCn1c(=O)c2cc(C(=O)N3CCN(c4cccc(Cl)c4)CC3)sc2c2ccccc21 | -2% | x | x | x | x | 18%
CSc1ncc(/C=C2/C(=O)NC(=O)N(c3ccc(Cl)cc3)C2=O)cn1 | -13% | 3% | -8 | -1% | 4 | 5.6µM*
COc1ccccc1N(CC(=O)N1CCN(c2ccccc2)CC1)S(=O)(=O)c1ccc(C)cc1 | -11% | 7% | -2 | -2% | -8 | u
O=C(NCCSC1CCCCC1)c1ccccc1 | 3% | 1% | 30* | -1% | 63* | x
COC(=O)c1ccc(Nc2nc3ccc(C)cc3n3cnnc23)cc1 | -3% | 2% | 17 | -3% | 51 | 1%
CC1Oc2ccccc2N(CC(=O)NCc2cccs2)C1=O (configuration not stated) | 3% | -11% | 19* | -3% | 31* | 2%
O=C(O)/C=C/C(=O)Nc1nc(-c2ccc3ccccc3c2)cs1 | -1% | x | x | x | x | x
Brc1ccc(OCCCN2CCOCC2)cc1 | -7% | -10% | 14* | -28% | 30 | 5%
COC(=O)C1=C(c2ccccc2)c2ccccc2S(=O)(=O)N1CC(=O)Nc1ccc(F)c(F)c1 | -4% | x | x | x | x | -1%
Cc1ccc(C)c(NC(=O)Cc2nc(CNCC(C)C)cs2)c1 | 2% | -4% | -4 | -8% | -6 | u
C#CCNC(=O)C1=C[C@@H](c2ccc(C(F)(F)F)cc2)C[C@@H](OCCCCO)O1 | 2% | 5% | 2 | -21% | 4 | 22µM*
CC(=O)c1ccc(-c2nnc(CCC(=O)N(C)Cc3cccc4cnccc34)o2)s1 | 6% | 0% | -3 | -3% | 6 | 40µM*
CN(C(=O)c1ccc2nc(N)sc2c1)c1ccccc1 | -2% | -1% | 1 | -7% | 23 | 6%
COc1ccc(NC(=O)COC(=O)CN2C(=O)C3CCCCC3C2=O)cc1 (configuration not stated) | -14% | x | x | x | x | x
Cn1cccc1/C=C1/C(=O)NC(=S)N(Cc2ccc(F)cc2)C1=O | u | -17% | -2 | -8% | -14 | 25µM*
Clc1cccc(OCCCn2ccnc2)c1 | -2% | -1% | 2 | -4% | -1 | -11%
COc1ccc(Cn2cc(C(=O)c3ccc(Cl)cc3)c(=O)c3cc4c(cc32)OCO4)cc1 | 4% | x | x | x | x | 0%
O=C(Nc1cccnc1Cl)c1cc(-c2cccc(O)c2)on1 | 0% | -3% | 16* | 0% | 70* | 2%
COc1ccc(OC)c(NC(=O)Cn2cnc3onc(-c4ccc(Cl)cc4)c3c2=O)c1 | -1% | x | x | x | x | -7%
Cn1c(COc2ccccc2)nc2ccccc21 | -1% | -2% | 32* | -7% | 67* | 1%
Cc1cc(NC2CCCC2)n2ncc(-c3ccccc3)c2n1 | -3% | -1% | 23* | -1% | 17 | -1%
CC(C)NC(=O)N1CCC2(CC1)CCN(C(=O)c1cc(C(F)(F)F)cc(C(F)(F)F)c1)CC2 | 0% | x | x | 4% | x | x

Source: PubChem
